High-throughput results as filed in PubChem.
The full list was thinned out, with hits kept by preference.
PKM2 inh = blocks activity of human pyruvate kinase M2; AID 1634; 260,000 tested, 0.058% active; P14618; purified PKM2, ATP generation, Kinase-Glo luminescence; Potency, µM (top dose mostly 57.5 µM), inactives show top-dose activity change, negative = inhibition, most hits filed as inhibitors; further: potency means the concentration at half of the fitted maximal effect; nearly all actives have a fitted effect of over 60% in size
Target sequence (P14618 whole entry, looked up): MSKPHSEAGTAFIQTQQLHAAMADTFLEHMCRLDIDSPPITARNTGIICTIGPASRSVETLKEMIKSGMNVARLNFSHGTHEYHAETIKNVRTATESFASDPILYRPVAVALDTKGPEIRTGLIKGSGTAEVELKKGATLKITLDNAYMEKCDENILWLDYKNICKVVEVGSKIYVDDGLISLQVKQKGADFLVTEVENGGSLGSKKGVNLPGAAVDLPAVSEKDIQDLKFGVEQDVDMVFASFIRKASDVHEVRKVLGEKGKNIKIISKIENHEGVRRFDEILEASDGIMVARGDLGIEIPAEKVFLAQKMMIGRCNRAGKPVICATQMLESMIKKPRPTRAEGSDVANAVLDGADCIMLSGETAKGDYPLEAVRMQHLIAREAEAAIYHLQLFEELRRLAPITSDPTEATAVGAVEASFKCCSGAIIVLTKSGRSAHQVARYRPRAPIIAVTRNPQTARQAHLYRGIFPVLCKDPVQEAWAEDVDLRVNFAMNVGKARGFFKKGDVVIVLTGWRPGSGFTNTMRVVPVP
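Enzyme run at intermediate activity with final 0.1 mM ADP, 0.5 mM PEP (50 mM imidazole pH7.2, 50 mM KCl, 7 mM MgCl2), incubated 1 h at r.t. ATP formed read by Kinase-Glo luminescence, normalized to no-enzyme (full inhibition) and uninhibited wells.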
PKM2 inh dose = confirmation of human pyruvate kinase M2 inhibitors, concentration-response; shares compounds with PKM2 inh; purified hPK-M2, Kinase-Glo ATP luminescence, 1 h; Potency, µM (highest dose often 57.5 µM), without a hit: top-dose activity change, negative = inhibition, usual class: inhibitors; 55 tested, 50% active
PKM2 FLuc cs = counter-screen for pyruvate kinase M2 inhibitors: firefly luciferase inhibition | 55 tested, 30% active | Potency, µM (series often up to 57.5 µM), without a hit: top-dose activity, negative = inhibition, most hits filed as inhibitors | shares compounds with PKM2 inh | Kinase-Glo firefly luciferase, luminescence, 8 min
PKM2 inh LDH = blocks human pyruvate kinase M2 in LDH-coupled assay | AID 2267 | 55 tested, under 10 active | Potency, µM (series often up to 57.5 µM), without a hit: at the highest dose activity change, negative = inhibition, most hits filed as inhibitors | purified hPK-M2, LDH-coupled NADH fluorescence kinetic | shares compounds with PKM2 inh
Active calls of the source: *; ? = inconclusive; . = no result given. The call rests on the fitted dose curve; in most records, active means well fitted curve in the direction sought with a large enough effect; inconclusive means small, poorly fitted or top-dose-only effect, or another doubt; inactive means no such curve, though single readings can be large; an effect the other way counts as inactive or inconclusive.

SMILES	PKM2 inh	others
CSc1ccc(S(=O)(=O)N2CCC(C(=O)NCc3ccccn3)CC2)cc1	35%
O=C(CSc1ccc(-c2ccco2)nn1)c1ccccc1	35%
COC(=O)c1ccc(S(=O)(=O)c2ccccc2)c(N)c1	44%
Cc1ccc(NS(=O)(=O)c2cc3[nH]c(=O)c(=O)[nH]c3cc2C)c(C)c1	51%
O=C(CCC(=O)N1CCOc2ccc(Cl)cc21)NCCN1CCOCC1	31%
Cc1ccc(-c2cc(-c3ccc(F)cc3)c(C#N)c(N)n2)o1	48%
O=C(c1ccc(S(=O)(=O)c2cccc(Cl)c2)c([N+](=O)[O-])c1)N1CCN(Cc2ccccc2)CC1	64%
Cc1ccc(Nc2c(-c3ccc(C)s3)nc3cccc(C)n23)cc1	.	PKM2 inh dose=?;PKM2 FLuc cs=0%;PKM2 inh LDH=16%
COc1ccc(NC(=O)c2cc([N+](=O)[O-])ccc2O)cc1	16µM*
Cc1n[nH]c(=O)nc1NCc1ccco1	33%
Cc1c(C(=O)N2CCOCC2)c(S(=O)(=O)Nc2ccc(OC(F)(F)F)cc2)c(C)n1C	-2%
COc1ccc(CCNC(=S)N2CCN(S(=O)(=O)c3ccccc3F)CC2)cc1	49%
COc1cc(NC(=O)CSc2nnc3c(n2)[nH]c2ccc(S(=O)(=O)NC(C)C)cc23)cc(OC)c1OC	81%
CCOC(=O)c1c(-c2ccc(C)o2)csc1NC(=S)NC(=O)c1cccs1	37%
COc1ccc(-n2c(=O)c3c4c(sc3n(CC(N)=O)c2=O)CCCCC4)cc1	-1%
COc1ccc(CSc2ncnc3sccc23)cc1F	34%
COc1cc(C(=O)NCC(=O)N2CCN(S(=O)(=O)c3cc(C)ccc3C)CC2)cc(OC)c1OC	32%
Cc1ccc2nc(-c3cccs3)c(Nc3ccccc3)n2c1	.	PKM2 inh dose=3%;PKM2 FLuc cs=-4%;PKM2 inh LDH=-7%
COC(=O)CCCCCCCC(=O)Nc1nnc(C(F)(F)F)s1	32%
COc1ccc(C(=O)Nc2c(C)cc(C)cc2C)cc1OC	-33%
CN(C)CCCC1(O)c2ccccc2C=Cc2ccccc21	-11%
Cc1ccc(C2CC(c3ccccc3)=NN2C(=S)Nc2ccccc2)o1 (stereo unspecified)	36%
CC(=O)N1CC=CC1(CC(C)C)C(=O)NCc1ccc(C)o1 (stereo unspecified)	32%
Cc1ccc(-c2nn(-c3ccccc3)cc2C2SCC(=O)N2Cc2ccccc2)o1 (stereo unspecified)	40%
COc1ccc2cc(/C(C)=N/NC(=O)C3CC3)ccc2c1	34%
SMILES	PKM2 inh	others
O=C1c2cccnc2C(Nc2ccccc2Br)N1Cc1ccco1 (stereo unspecified)	31%
OC(CNCCCCNCC(O)C(F)(F)F)C(F)(F)F (stereo unspecified)	7%
O=C(Nc1ccc(-n2cc(Br)cn2)cc1)c1ccncc1	32%
O=S(=O)(Nc1ccc2ccccc2n1)c1ccc2c(c1)CCO2	116%
Cc1ccc2nc(-c3ccco3)c(Nc3ccccc3)n2c1	.	PKM2 inh dose=-1%;PKM2 FLuc cs=-1%;PKM2 inh LDH=?
Cc1ccc(C(=O)O/N=C(\N)c2ccccn2)c(Cl)c1	14µM*
Cc1ccc(-c2nc3ccc(Cl)cn3c2Nc2ccccc2)o1	.	PKM2 inh dose=14%;PKM2 FLuc cs=2%;PKM2 inh LDH=-21%
CC1(C)CC2(CC(c3ccccc3F)c3ccc(O)c(O)c3O2)NC(=S)N1 (stereo unspecified)	63%
Cc1ccc(Nc2c(-c3ccc(C)o3)nc3cnccn23)cc1	64%
Cc1nc2cc(NCc3ccccc3O)ccc2n1Cc1ccccc1	109%
Cc1ccn2c(NC3CCCCC3)c(-c3ccc(C)o3)nc2c1	.	PKM2 inh dose=16%;PKM2 FLuc cs=5%;PKM2 inh LDH=-9%
C=CCN1C(=O)N/C(=C/c2ccc(C)o2)C1=O	56%
Cc1ccc2nc(-c3ccncc3)c(Nc3ccccc3)n2c1	.	PKM2 inh dose=16%;PKM2 FLuc cs=-2%;PKM2 inh LDH=-1%
Cc1ccc(CCC(=O)Nc2nccs2)o1	90%
O=C(O)C[C@@H]1C(=O)O[C@@H]2C(COC(=O)c3cc(O)c(O)c(O)c3)O[C@@H](OC(=O)c3cc(O)c(O)c(O)c3)[C@@H](OC(=O)c3cc(O)c(O)c4c3[C@H]1[C@H](O)C(=O)O4)[C@H]2OC(=O)c1cc(O)c(O)c(O)c1 (stereo partly specified)	4%
O=C(CNC(=O)c1ccc2ccccc2c1)OCC(=O)N1CCN(S(=O)(=O)c2ccc3ccccc3c2)CC1	33%
Cc1ccc(NC(=O)Cn2sc3nc(C)cc(C)c3c2=O)c(Cl)c1	101%
c1coc(CN(Cc2ccco2)c2ncnc3c2oc2ccccc23)c1	31%
O=C(Nc1nc2ccccc2[nH]1)c1ccccc1F	8.9µM*	PKM2 inh dose=5.2µM*;PKM2 FLuc cs=4.1µM*;PKM2 inh LDH=-7%
C(=C\c1nc2ccccc2[nH]1)/c1ccccc1	14µM*
COc1ccc(C(=O)N=c2nc3ccccn3s2)cc1	7.9µM*	PKM2 inh dose=13µM*;PKM2 FLuc cs=5.2µM*;PKM2 inh LDH=-5%
CC(=O)c1c(C)[nH]c(C(=O)Nc2ccc(C)cc2Br)c1C	59%
O=[N+]([O-])c1ccc(OCc2cnc(Cl)s2)c([N+](=O)[O-])c1	71%
Cc1ccccc1-c1ncc(CN2CCC(CO)(CCCc3ccccc3)CC2)cn1	131%
O=C(NC(=O)c1ccccc1)Nc1ccccn1	5µM*	PKM2 inh dose=12µM*;PKM2 FLuc cs=5.2µM*;PKM2 inh LDH=-2%
SMILES	PKM2 inh	others
COC(=O)c1ccc(C(=O)OC)c(NC(=O)CSc2cccc[n+]2[O-])c1	39%
COc1cccc(NC(=O)CSc2ccccn2)c1	49%
O=[N+]([O-])c1cccc(S(=O)(=O)c2ccc(NCCO)c([N+](=O)[O-])c2)c1	69%
O=c1c2ccccc2sn1-c1cc(S(=O)(=O)N2CCOCC2)ccc1N1CCCC1	3.5µM*	PKM2 inh dose=6.5µM*;PKM2 FLuc cs=1%;PKM2 inh LDH=?
Cc1ccc(-c2nn(-c3ccccc3)cc2C=O)o1	37%
COc1ccc(C2CC(c3ccc4ccccc4c3OC(C)=O)=NN2C(C)=O)cc1 (stereo unspecified)	57%
Cc1ccc2nc(-c3ccc(C)o3)c(Nc3ccc(F)cc3)n2c1	.	PKM2 inh dose=7%;PKM2 FLuc cs=0%;PKM2 inh LDH=?
Cc1cc(NC(=O)CSc2nncc(=O)n2N)no1	67%
Cc1noc(C)c1COc1cccc(C(=O)Oc2ccc3c(c2)OCO3)c1	1%
COc1ccc(-n2c(SCC(=O)O)nnc2-c2ccc(NC(=O)c3ccccc3)cc2)cc1	40%
Cc1nc2ccc(S(=O)(=O)Nc3ccccc3C)cc2s1	145%
COc1ccc2[nH]c(=O)c(-c3noc(-c4ccccc4)n3)cc2c1	109%
COc1ccc(C(=O)O/N=C(\N)Cc2ccc(Cl)cc2)cc1OC	52%
Cn1ncc([N+](=O)[O-])c1C(=O)Nc1ccc(-c2ccccc2)cc1	31%
Cc1ccc(NS(=O)(=O)c2c(C)nc3sccn3c2=O)c(C)c1	55%
CCOC(=S)SCC(=O)Nc1ncc(C)s1	79%
O=C(N1CCOCC1)N1CCN(S(=O)(=O)c2ccc(F)cc2)CC1	32%
O=C(NCCc1ccccc1)c1c(O)c2ccccc2[nH]c1=O	36%
COc1ccc(C(=O)O/N=C(/C)c2cccs2)cc1	14µM*
